Sampled rows, rich in hits. Any-hit rate of the full collection: about 2.8%.
WRN inhibitor – WRN helicase (human) inhibition; Q14191; WRN helicase unwinding, fluorescent forked duplex, kinetic; Potency, µM (top dose mostly 114 µM), without a hit: at the top dose activity change, negative = inhibition, hits mostly inhibitors; 0.46% of 360,000 active; AID 651768; note: potency is the fitted concentration of half-maximal effect; % is set by controls: 0 for no effect and ±100 for the full control effect; nearly all actives have a fitted effect of over 55% in size
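WRN at 20 nM final was preincubated with compound for 15 min at room temperature; reaction started with 100 nM forked duplex oligonucleotide carrying fluorophore and quencher plus 2 mM ATP (final). Unwinding followed kinetically by red fluorescence (ex 525/em 598 nm).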
PI5P4Ka inh – inhibitors of human PI5P4K alpha; AID 652105; P48426; 1.2% of 330,000 active; PI5P4Kalpha enzyme, ADP-Glo luminescence, 60 min; stronger effect = lower value; max response, %; active = max response of -50% or lower; inconclusive = between -30% and -50%; inactive = -30% or higher; note: value at the top dose of about 77 µM; % is set by controls: 0 for no effect and ±100 for the full control effect
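Compounds were pin-transferred onto PI5P4Kalpha and substrate in HEPES pH 7.4 buffer with EGTA, CHAPS and 5% DMSO. ATP (5 microM final) started the reaction, which ran 60 minutes at room temperature before ADP-Glo detection.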
Pol beta inh-1 – DNA polymerase beta (human) inhibition; P06746; Pol beta primer extension/strand displacement, fluorescence kinetic; 1.3% of 340,000 active; Potency, µM (doses to about 114 µM), for the others: at the highest dose activity change, negative = inhibition, actives largely listed as inhibitors; AID 485314; note: potency is the fitted concentration of half-maximal effect; % is set by controls: 0 for no effect and ±100 for the full control effect
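Pol beta (10 nM) and compounds were preincubated 15 min at room temperature, then 50 nM substrate (final) started primer extension/strand displacement. Reads were taken at 0 and 10 min; concentration-response data were fitted to a four-parameter Hill equation.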
Pol iota inh – DNA polymerase iota (human) inhibition | Q9UNA4 | Pol iota fluorescent replication assay, 10 min | Potency, µM (doses to about 115 µM), for inactives: top-dose activity, negative = inhibition, hits mostly inhibitors | 1% of 390,000 active | AID 588590; note: potency is the fitted concentration of half-maximal effect
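Pol iota at 10 nM preincubated 15 min with compounds at room temperature; reaction started with fluorescent substrate, 50 nM final. Fluorescence read kinetically at 0 and 10 min; buffer-only wells as negative control.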
Pol eta inh-1 – inhibitors of human DNA polymerase eta. Q9Y253. recombinant Pol eta, fluorescent DNA replication assay. Potency, µM (highest dose often 114 µM), for inactives: at the top dose activity change, negative = inhibition, hits mostly inhibitors. 1.2% of 390,000 active; note: potency is the fitted concentration of half-maximal effect; % is set by controls: 0 for no effect and ±100 for the full control effect
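Pol eta at 10 nM preincubated with compounds 15 min at room temperature; reaction started with fluorescent substrate (50 nM final) and read kinetically at 0 and 10 min.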
Pol kappa inh – inhibitors of human DNA polymerase kappa; Q9UBT6; Potency, µM (doses to about 107 µM), without a hit: at the highest dose activity, negative = inhibition, actives largely listed as inhibitors; purified Pol kappa, fluorescent DNA synthesis assay, 10 min; 0.53% of 400,000 active; note: potency is the fitted concentration of half-maximal effect; % is set by controls: 0 for no effect and ±100 for the full control effect
Target sequence (Q9UBT6 whole entry, looked up): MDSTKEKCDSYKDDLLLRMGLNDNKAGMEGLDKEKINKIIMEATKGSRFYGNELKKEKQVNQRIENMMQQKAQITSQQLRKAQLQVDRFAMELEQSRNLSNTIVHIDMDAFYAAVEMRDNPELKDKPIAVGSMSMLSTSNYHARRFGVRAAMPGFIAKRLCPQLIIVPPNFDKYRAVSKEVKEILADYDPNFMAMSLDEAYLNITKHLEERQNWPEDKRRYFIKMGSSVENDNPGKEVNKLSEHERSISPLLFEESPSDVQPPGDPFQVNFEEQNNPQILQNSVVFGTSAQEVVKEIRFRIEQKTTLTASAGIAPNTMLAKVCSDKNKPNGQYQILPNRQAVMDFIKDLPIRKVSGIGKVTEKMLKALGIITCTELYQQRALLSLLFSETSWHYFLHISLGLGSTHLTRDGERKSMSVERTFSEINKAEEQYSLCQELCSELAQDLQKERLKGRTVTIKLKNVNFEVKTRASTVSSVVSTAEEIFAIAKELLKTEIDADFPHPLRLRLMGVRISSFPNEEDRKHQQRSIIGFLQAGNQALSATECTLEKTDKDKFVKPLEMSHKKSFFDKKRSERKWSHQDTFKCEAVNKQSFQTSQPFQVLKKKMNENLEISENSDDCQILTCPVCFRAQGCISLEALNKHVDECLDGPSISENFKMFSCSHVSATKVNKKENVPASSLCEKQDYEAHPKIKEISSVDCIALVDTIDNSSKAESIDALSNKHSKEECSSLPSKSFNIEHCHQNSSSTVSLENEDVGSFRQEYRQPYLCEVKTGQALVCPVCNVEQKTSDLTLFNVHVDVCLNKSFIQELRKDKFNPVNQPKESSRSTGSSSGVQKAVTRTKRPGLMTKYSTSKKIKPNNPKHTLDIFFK
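10 nM Pol kappa was preincubated with compounds for 15 min at room temperature. Reaction started with 50 nM (final) substrate. Fluorescence read kinetically at 0 and 10 min.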
Pol beta inh-2 – Inhibitors of human DNA polymerase beta, hit validation; shares compounds with Pol beta inh-1; 87% of 250 active; Potency, µM, hits mostly inhibitors; Pol beta primer extension/strand displacement, fluorescence kinetic; calls by dose curve; note: potency is the fitted concentration of half-maximal effect
Klenow inh – Klenow polymerase inhibition, pol beta selectivity check | shares compounds with Pol beta inh-1 | Klenow exo- polymerase counter-screen, fluorescent DNA substrate | activity change, negative = inhibition, % at 57.1 µM | 250 tested, under 10 active | AID 540300
HIV RT inh – counter-screen for DNA polymerase beta inhibitors: HIV-1 RT inhibition | AID 540301 | activity % (negative = inhibition, positive = activation), % at 57.1 µM | 250 tested, under 10 active | HIV-1 RT polymerase activity, counter-screen | shares compounds with Pol beta inh-1
PGK validate – validation of Trypanosoma brucei phosphoglycerate kinase inhibitors. shares compounds with Pol kappa inh. TbPGK coupled GAPDH assay, Kinase-Glo luminescence. AID 686980. Potency, µM (top dose mostly 57.5 µM), for the others: at the top dose activity change, negative = inhibition, usual class: inhibitors. 79% of 500 active; note: potency is the fitted concentration of half-maximal effect; % is set by controls: 0 for no effect and ±100 for the full control effect; nearly all actives have a fitted effect of over 65% in size
Pol iota confirm – Confirm cherry-picked inhibitors of human polymerase iota; shares compounds with Pol kappa inh; Pol iota primer extension, TAMRA/BHQ fluorescence; Potency, µM, usual class: inhibitors; 77% of 1,500 active; AID 720496; note: potency is the fitted concentration of half-maximal effect
Pol eta inh-2 – confirmation of human DNA polymerase eta inhibitors; Pol eta primer extension, TAMRA/BHQ fluorescence, 10 min; Potency, µM, hits mostly inhibitors; shares compounds with Pol eta inh-1; 64% of 2,600 active; note: potency is the fitted concentration of half-maximal effect
ADP-Glo interf – interferes with ADP-Glo detection without enzyme present; shares compounds with PI5P4Ka inh; ADP-Glo detection counter-screen, luciferase luminescence, no enzyme; Potency, µM (top dose mostly 76.9 µM), for the others: at the highest dose activity change, negative = inhibition, actives largely listed as inhibitors; 1,100 tested, under 10 active
Starred values were filed as active, the others as inactive; ? = inconclusive; · = no result shown; [ ] = another dose, or the depositor's remark. Unless noted, calls come from the whole dose curve; as a rule, active = well fitted curve in the direction sought with a large enough effect; inconclusive = small, poorly fitted or top-dose-only effect, or another doubt; inactive = no such curve, though single readings can be large; an effect the other way counts as inactive or inconclusive.

SMILES	WRN inhibitor	PI5P4Ka inh	Pol beta inh-1	Pol iota inh	Pol eta inh-1	Pol kappa inh	PGK validate	others
CCOc1ccc(-c2ccc(SC)nn2)cc1	-17%	-50*	13%	133%	-16%	-7%	8.2µM*	ADP-Glo interf=16µM*
COC(=O)Cc1ccccc1NS(=O)(=O)c1ccc(C)cc1	-2%	0	·	·	·	·	·
O=C(Cn1ncc2ccsc2c1=O)N1CCN(c2ccccc2)CC1	·	·	17%	10%	-7%	0%	·
COc1ccc(OCC(=O)N/N=C\c2ccco2)cc1	1%	-3	10%	11%	0%	2%	·
O=C(N=Nc1c(O)[nH]c2ccc([N+](=O)[O-])cc12)c1ccccc1Cl	-7%[11.6 µM]	0	-30%	38%	40µM*	6%	·	Pol iota confirm=67*;Pol eta inh-2=?
CC(C(=O)N(C)C1CCS(=O)(=O)C1)N1C(=O)/C(=C/c2ccc(F)cc2)SC1=S (stereo not drawn)	12%	?	21%	23%	-16%	18%	·
Nc1nc(N2CCN(C(=O)c3ccco3)CC2)nc2ccc(Br)cc12	-5%	-30	-10%	0%	-22%	-1%	?
O=C(O)CCC(=O)N1CCC(n2nnc3cc(C(F)(F)F)ccc32)CC1	-6%[11.6 µM]	-24	7%	?	?	-30%	·	ADP-Glo interf=2%
CC1CCCCC1NC(=O)COC(=O)c1c2c(nc3ccccc13)/C(=C/c1ccco1)CC2 (stereo not drawn)	?	-83*	11µM*	3.5µM*	8.9µM*	10µM*	·	Pol beta inh-2=18*;Klenow inh=-27;HIV RT inh=-5;Pol iota confirm=34*;Pol eta inh-2=21*
N#C/C(=C\c1ccc([N+](=O)[O-])o1)C(=O)Nc1ccc(F)cc1	?	-84*	40µM*	?	22µM*	79µM*	·	Pol iota confirm=?;Pol eta inh-2=48*
CCCCN(C(=O)c1ccc(C)c(S(=O)(=O)N2CCOCC2)c1)c1c(N)n(CCCC)c(=O)[nH]c1=O	11%	3	·	-15%	-15%	-3%	·
COc1cc2c(-c3ccc(O)cc3)nc3c(c(C)nn3-c3ccccc3)c2cc1OC	?	19	?	?	?	-11%	·	Pol iota confirm=24*;Pol eta inh-2=67*
C#CCN1C(=O)S/C(=C\c2ccc(-c3ccc(C(=O)O)cc3C)o2)C1=O	?	-57*	16µM*	8.9µM*	7.1µM*	18µM*	·	Pol iota confirm=15*;Pol eta inh-2=8.5*;ADP-Glo interf=2%
N#C/C(=C\c1cc(Cl)c(OCc2ccc(Cl)cc2)c(Cl)c1)C(N)=O	·	·	-23%	·	·	·	·
Cc1ccc(N(CC(=O)NC2CCCC2)C(=O)CCC(=O)Nc2nc(C)cs2)cc1	-6%	2	32%	74%	2%	-7%	·
COc1ccc(NC(=O)Cn2cnc3ccc(S(=O)(=O)N4CCC(C)CC4)cc3c2=O)cc1Cl	·	·	?	4%	1%	6%	·
O=C(CN1C(=O)/C(=C\c2ccco2)SC1=S)Nc1ccc(O)cc1C(=O)O	50µM*	-62*	0.4µM*	?	8.9µM*	-6%	26µM*
COCCN=c1scc(-c2ccco2)n1/N=C/c1ccc(O)c(O)c1O	28µM*	-85*	2.8µM*	2µM*	4.5µM*	0%	·	Pol iota confirm=11*;Pol eta inh-2=9.5*
Cc1cc(/C=C2\SC(=S)NC2=O)c(C)[nH]1	-9%[11.6 µM]	-77*	22µM*	20µM*	20µM*	79µM*	·	Pol iota confirm=?;Pol eta inh-2=76*
Cc1c(O)cc2c(c1O)C(=O)CC(c1ccc(O)cc1)O2 (stereo not drawn)	-8%[11.6 µM]	-80*	1.3µM*	?	8.9µM*	14µM*	·	Pol beta inh-2=5*;Klenow inh=-20;HIV RT inh=27;Pol eta inh-2=?
O=c1/c(=C/c2ccco2)sc2n1CN(c1ccccc1)CN=2	-9%	-10	2%	?	-11%	-5%	·
COc1ccc2c(c1)c(=O)oc1c(C)c(OCc3cc(C(=O)O)oc3C)ccc12	50µM*	-68*	35µM*	35µM*	14µM*	79µM*	·	Pol iota confirm=?;Pol eta inh-2=?;ADP-Glo interf=1%
CC(=O)Nc1ccc(C(=O)OCC(=O)N2CCCC2=O)cc1	-25%	3	·	40%	-15%	-1%	·
COc1ccccc1CNc1nc(NCc2ccc(C)cc2C)c2sccc2n1	-1%	·	·	·	·	·	·	ADP-Glo interf=-6%
O=C(SCC(O)C(O)CS)c1cccs1 (stereo not drawn)	6%	-6	-14%	34%	5%	5%	·
SMILES	WRN inhibitor	PI5P4Ka inh	Pol beta inh-1	Pol iota inh	Pol eta inh-1	Pol kappa inh	PGK validate	others
O=C1C(=Cc2ccncc2)CCCc2ccccc21	-4%	0	·	·	6%	·	·
Cc1c(CC(=O)O)c(=O)oc2c(C)c3occ(-c4ccccc4)c3cc12	-13%	3	20%	116%	-11%	1%	·
O=C(NCc1ccco1)c1ccc([N+](=O)[O-])o1	?	-63*	13µM*	10µM*	40µM*	?	·	Pol iota confirm=42*;Pol eta inh-2=54*;ADP-Glo interf=1%
CCn1c(NCc2ccc(N(C)C)cc2)nc2ccccc21	-8%	·	-15%	19%	0%	-11%	·
COc1cccc(NC(=O)Cc2ccccc2)c1	7%	0	2%	21%	-3%	11%	·
CCOc1ccc(NC(=O)CN(C)C(=O)c2c(C)nn(-c3ccccc3)c2Cl)cc1OCC	-1%	-5	·	19%	-12%	1%	·
Cc1cccc(NC(=O)c2sc3nc(-c4cc5ccc(O)cc5oc4=O)[nH]c(=O)c3c2C)c1	·	·	?	41%	?	-3%	·	Pol eta inh-2=?
Cc1cccc(C(=O)Nc2nnc(S(=O)(=O)N3CCCc4ccccc43)s2)c1	·	·	-17%	16%	?	-17%	·
Cc1cc2oc(C(=O)Nc3ccc(S(=O)(=O)Nc4nccs4)cc3)cc(=O)c2cc1Cl	-12%[11.6 µM]	-52*	13µM*	?	20µM*	-75%	·	Pol beta inh-2=14*;Klenow inh=-29;HIV RT inh=18;Pol eta inh-2=76*;ADP-Glo interf=0%
Cc1ccc(C(CCN(Cc2ccccc2)C(=O)c2ccco2)c2ccco2)cc1 (stereo not drawn)	?	-58*	10µM*	20µM*	18µM*	50µM*	·	Pol beta inh-2=16*;Klenow inh=-8;HIV RT inh=-9;Pol eta inh-2=85*;ADP-Glo interf=-2%
